The source made the active and inactive calls. The calls were made as follows: active = hit-call score of the fitted dose curve at least 0.9, where 1 is the maximum; inactive = score below 0.9.

Our source for the outcome and AC50 values is PubChem BioAssay (EPA / NIEHS).

Read-out in the first assay: Transforming Growth Factor (TGFA), TGFA (gene 7039)
The assay can be described thus: LTEA_HepaRG_TGFA: Life Technologies and Expression Analysis (LTEA) Assay for Transforming Growth Factor (TGFA) using HepaRG (AID 2283532). Conditions: mRNA level, 48 h; actives raise or lower the signal. The method in brief:
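HepaRG (human liver line), 48 h exposure, 8 conc. half-log down from 100 uM, 0.5% DMSO vehicle, duplicates; serum-free induction medium. TGFA mRNA by TaqMan qRT-PCR, ACTB/GAPDH/POLR2A normalization; gain/loss fit vs DMSO.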
As to `Clc1ccc(C(Cl)(Cl)Cl)cc1`, the molecule was called inactive.

For `CCCCCCCCCc1ccc(O)cc1`, the molecule was called inactive.

The term AC50 denotes the concentration at which the activity in the assay is half-maximal. Turning to `NS(=O)(=O)C(F)(F)C(F)(F)C(F)(F)C(F)(F)C(F)(F)C(F)(F)C(F)(F)C(F)(F)F`, the AC50 was 12 µM (active).

For the molecule `CC(C)(O)C(=O)Nc1ccc([N+](=O)[O-])c(C(F)(F)F)c1`, the AC50 was 0.0264 µM (active).

Take `O=C(O)C(F)(F)C(F)(F)C(F)(F)C(F)(F)C(F)(F)F`: the call was inactive.

As for `O=S(=O)(O)C(F)(F)C(F)(F)C(F)(F)C(F)(F)F`, the result was inactive.

For the molecule `ClC1=C(Cl)[C@]2(Cl)[C@@H]3[C@H]4C[C@H]([C@@H]5O[C@H]45)[C@@H]3[C@@]1(Cl)C2(Cl)Cl`, the call was inactive.

With `Cc1cc2c3c(c1)C(c1ccccc1)=N[C@@H](NC(=O)c1ccncc1)C(=O)N3CC2`, the result was inactive.

Take `N#Cc1ccc(N(CC(N)=O)CC(F)(F)F)cc1C(F)(F)F`: the outcome was inactive.

For `Cc1ccc(O)c(C)c1`, the result was inactive.

Turning to `CCCN(CCC)N=O`, the molecule was called inactive.

Take `CN(C)c1nc(=O)n(C2CCCCC2)c(=O)n1C`: the molecule was classed as inactive.

In the case of `COS(=O)(=O)OC`, the outcome was inactive.

Regarding `CCCCCCOC(=O)c1ccccc1C(=O)OCCCCCC`, the result was inactive.

`O=C(O)C(F)(F)C(F)(F)C(F)(F)C(F)(F)C(F)(F)C(F)(F)C(F)(F)C(F)(F)C(F)(F)F`: the AC50 was 23.4 µM (active).

As to `CO/C=C(/C(=O)OC)c1ccccc1COc1cccc(C(F)(F)F)n1`, the half-maximal activity concentration (AC50) was 10.6 µM (active).

As to `O=NN(c1ccccc1)c1ccccc1`, the outcome was inactive.

On to `CCC(C)(CC)c1cc(NC(=O)c2c(OC)cccc2OC)on1`, for which the outcome was inactive.

With `CC#Cc1cc(C)nc(Nc2ccccc2)n1`, the call was inactive.

For `C[C@]12CCC(=O)C=C1CC[C@@H]1[C@@H]2CC[C@@]2(C)[C@H]1CC[C@]2(C)O`, the molecule was classed as inactive.

Take `ClC1=C(Cl)[C@]2(Cl)[C@@H]3[C@@H]4C[C@@H]([C@H]5O[C@@H]45)[C@@H]3[C@@]1(Cl)C2(Cl)Cl`: the call was inactive.

Consider `CCOP(=S)(OCC)SCSC(C)(C)C`, for which the outcome was inactive.

Take `CCC(=O)O[C@H]1CC[C@H]2[C@@H]3CCC4=CC(=O)CC[C@]4(C)[C@H]3CC[C@]12C`: the outcome was inactive.

`CC(c1ccc(O)cc1)(c1ccc(O)cc1)c1ccc(O)cc1`: the molecule was called inactive.

As for `CCNc1nc(NC(C)C)nc(SC)n1`, the outcome was inactive.

Regarding `O=C(N[C@H]1CN2CCC1CC2)c1cc2ccoc2cn1`, the outcome was inactive.

Turning to `O=S(=O)(O)C(F)(F)C(F)(F)C(F)(F)C(F)(F)C(F)(F)C(F)(F)F`, the result was inactive.

As for `COc1ccc(O)c(C(C)(C)C)c1`, the result was inactive.

Regarding `Cc1ccccc1[N+](=O)[O-]`, the molecule was called inactive.

Turning to `CCOC(=O)C(O)(c1ccc(Cl)cc1)c1ccc(Cl)cc1`, the result was inactive.

With `Oc1ccc(Cl)cc1Cl`, the molecule was classed as inactive.

Read-out in the next assay: Transforming Growth Factor (TGFB1), TGFB1 (gene 7040)
The assay can be described thus: LTEA_HepaRG_TGFB1: Life Technologies and Expression Analysis (LTEA) Assay for Transforming Growth Factor (TGFB1) Transporter using HepaRG (AID 2283533). Conditions: mRNA level, 48 h; actives raise or lower the signal. The method in brief: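 Differentiated human HepaRG cells in serum-free induction medium were exposed in duplicate for 48 h to eight concentrations (top 100 uM, half-log steps, 0.5% DMSO). TGFB1 mRNA was quantified by qRT-PCR, normalized to ACTB, GAPDH, POLR2A, and fitted bidirectionally against DMSO.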
On to `Clc1ccc(C(Cl)(Cl)Cl)cc1`, for which the outcome was inactive.

As for `CCCCCCCCCc1ccc(O)cc1`, the molecule was called inactive.

With `NS(=O)(=O)C(F)(F)C(F)(F)C(F)(F)C(F)(F)C(F)(F)C(F)(F)C(F)(F)C(F)(F)F`, the AC50 was 39.4 µM (active).

For the molecule `CC(C)(O)C(=O)Nc1ccc([N+](=O)[O-])c(C(F)(F)F)c1`, the outcome was inactive.

As for `O=C(O)C(F)(F)C(F)(F)C(F)(F)C(F)(F)C(F)(F)F`, the call was inactive.

For the molecule `O=S(=O)(O)C(F)(F)C(F)(F)C(F)(F)C(F)(F)F`, the molecule was classed as inactive.

For `ClC1=C(Cl)[C@]2(Cl)[C@@H]3[C@H]4C[C@H]([C@@H]5O[C@H]45)[C@@H]3[C@@]1(Cl)C2(Cl)Cl`, the molecule was classed as inactive.

As to `Cc1cc2c3c(c1)C(c1ccccc1)=N[C@@H](NC(=O)c1ccncc1)C(=O)N3CC2`, the molecule was called inactive.

Turning to `N#Cc1ccc(N(CC(N)=O)CC(F)(F)F)cc1C(F)(F)F`, the result was inactive.

In the case of `Cc1ccc(O)c(C)c1`, the outcome was inactive.

Turning to `CCCN(CCC)N=O`, the molecule was called inactive.

For the molecule `CN(C)c1nc(=O)n(C2CCCCC2)c(=O)n1C`, the result was inactive.

`COS(=O)(=O)OC`: the molecule was called inactive.

In the case of `CCCCCCOC(=O)c1ccccc1C(=O)OCCCCCC`, the result was inactive.

Consider `O=C(O)C(F)(F)C(F)(F)C(F)(F)C(F)(F)C(F)(F)C(F)(F)C(F)(F)C(F)(F)C(F)(F)F`, for which the half-maximal activity concentration (AC50) is 23.3 µM (active).

`CO/C=C(/C(=O)OC)c1ccccc1COc1cccc(C(F)(F)F)n1`: the result was inactive.

Regarding `O=NN(c1ccccc1)c1ccccc1`, the molecule was classed as inactive.

Turning to `CCC(C)(CC)c1cc(NC(=O)c2c(OC)cccc2OC)on1`, the AC50 was 50 µM (active).

For the molecule `CC#Cc1cc(C)nc(Nc2ccccc2)n1`, the molecule was classed as inactive.

Take `C[C@]12CCC(=O)C=C1CC[C@@H]1[C@@H]2CC[C@@]2(C)[C@H]1CC[C@]2(C)O`: the half-maximal activity concentration (AC50) is 45.8 µM (active).

On to `ClC1=C(Cl)[C@]2(Cl)[C@@H]3[C@@H]4C[C@@H]([C@H]5O[C@@H]45)[C@@H]3[C@@]1(Cl)C2(Cl)Cl`, for which the molecule was called inactive.

Turning to `CCOP(=S)(OCC)SCSC(C)(C)C`, the molecule was classed as inactive.

On to `CCC(=O)O[C@H]1CC[C@H]2[C@@H]3CCC4=CC(=O)CC[C@]4(C)[C@H]3CC[C@]12C`, for which the call was inactive.

In the case of `CC(c1ccc(O)cc1)(c1ccc(O)cc1)c1ccc(O)cc1`, the result was inactive.

Take `CCNc1nc(NC(C)C)nc(SC)n1`: the call was inactive.

On to `O=C(N[C@H]1CN2CCC1CC2)c1cc2ccoc2cn1`, for which the outcome was inactive.

Take `O=S(=O)(O)C(F)(F)C(F)(F)C(F)(F)C(F)(F)C(F)(F)C(F)(F)F`: the call was inactive.

On to `COc1ccc(O)c(C(C)(C)C)c1`, for which the call was inactive.

Regarding `Cc1ccccc1[N+](=O)[O-]`, the result was inactive.

As for `CCOC(=O)C(O)(c1ccc(Cl)cc1)c1ccc(Cl)cc1`, the molecule was called inactive.

On to `Oc1ccc(Cl)cc1Cl`, for which the call was inactive.
